# Laboratory results published in PubChem BioAssay (NCI).
# This is part of a sample that, as a whole, favours compounds with a hit. Of some 83,000 tested, about 20% had one in any assay.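 Interpretation: 100, growth as untreated; towards 0, rising growth inhibition; 0, no net growth; 0 to -100, cell death. Compounds scoring below 10 were considered active.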 Unmarked numbers belong to inactive results. Active and inactive are the calls of the source.
# Test system: HS 578T breast
# Assay: NCI-60 one-dose screen, 48 h (100 = growth as untreated, 0 = no growth, -100 = all killed)
# Details: 10 µM unless noted
# Protocol: Growth inhibition of the HS 578T human tumor cell line is measured as a screen for anti-cancer activity. Cells are grown in 96 well plates and exposed to the test compound for 48 hours. Compounds are tested at a single concentration, which is 10^-5 M for most compounds. The reported endpoint is percent growth (GI% or GIPRCNT), where numbers from 0 - 100% represent growth inhibition, and numbers from -100% - 0 represent cell death. For example, a value of 40 represents 60% growth inhibition. A value of 0 means no net growth occurred over the course of the experiment. A value of -40 indicates 40% of cells at the beginning of the experiment died by the end of the experiment. A value of -100 means all cells are dead at the end of the experiment.
# NCI-60 Human Tumor Cell Lines Screen was performed using the standard one-dose NCI protocol, which is described in more detail at https://dtp.cancer.gov/discovery_development/nci-60/default.htm.
# Compounds with GIPRCNT values below 10 were considered active. Activity score was based on GIPRCNT using the following formula: […]
# Score is 0 for GIPRCNT values of 100 or above, 50 for GIPRCNT values of 0, and 100 for GIPRCNT values of -100.
row,SMILES,growth
1,Cc1ccc(NC2=C(Cl)C(=O)c3nc(C)ccc3C2=O)cc1,27.9%
2,O=c1n(Cc2ccc3ccccc3c2)ccn1Cc1ccc2ccccc2c1,86.9%
3,CCc1ccc(Oc2c(-c3ccc(OCc4ccc(Cl)cc4)cc3O)n[nH]c2C(F)(F)F)cc1,27.9%
4,CCCCCCNC(=O)Oc1ccc(/C(=C(\C)c2ccc(OC)cc2)c2ccc(OCCN3CCCCC3)cc2)cc1,65.7%
5,CCCSc1nc2ccc(C)cc2cc1/C=[N+](\[O-])c1ccccc1,48.6%
6,COc1ccc(C(=O)COC(=O)[C@H](C[Se][Se]C[C@H](NC(=O)c2ccc(Br)cc2F)C(=O)OCC(=O)c2ccc(OC)cc2)NC(=O)c2ccc(Br)cc2F)cc1,-6.55% (active)
7,Nc1nc(Cl)cc(=O)n1Cc1ccccc1,135%
8,Cc1nn(-c2ccccc2)c(-n2ccnc2)c1/C=N/Nc1nc(-c2ccc(Cl)c(Cl)c2)cs1,42%
9,COc1ccn2c(C(C)=O)cc(C(=O)c3ccc4c(c3)Sc3ccccc3N4)c2c1,41.9%
10,CCOc1cccc(NC2=C(Br)C(=O)C(C)=C(C)C2=O)c1,91.2%
11,O=c1ccn(Cc2cn(-c3c4ccccc4nc4ccccc34)nn2)c(=O)[nH]1,94.6%
12,O=C(Cc1ccc(F)c(Cl)c1)Nc1cc(C2(C(F)(F)F)CC2)nn1Cc1ccccc1,26.2%
13,CC(C)c1cc(C(C)C)c(S(=O)(=O)Oc2ccc(NC(=O)c3ccc(Cl)cc3)cc2)c(C(C)C)c1,39.5%
14,CC(=O)N1CCN(c2ccc(OCC3CO[C@](Cn4ccnc4)(c4ccc(Cl)cc4Cl)O3)cc2)CC1 (stereo not given in full),102%
15,CCOC(=O)c1cn2ncnc(Oc3ccc(NC(=O)NCCN(C)C)c(Cl)c3)c2c1C,85.6%
16,COc1ccc2nc(NCCCNCCO)c3sc4ccc(F)cc4c(=O)c3c2c1,63.5%
17,COc1cc2cc(Oc3ccc(NC(=O)Nc4cc(C(F)(F)F)cc(C(F)(F)F)c4)cc3)c(C)nc2cc1OCCN1CCOCC1,60.6%
18,COc1cc(C(=O)c2cc(C)c3[nH]c4ccc(O)cc4c3c2C)cc(OC)c1OC,38.1%
19,Cc1cc2[nH]c(=O)c3c4ncccc4cn3c2cc1C,101%
20,CC1Cc2c(ncn3c(-c4ccc(F)cc4)nnc23)N(C)c2ccccc21 (stereo not given),26.1%

row,SMILES,growth
1,Cc1c(C(=O)NCCCc2ccccc2)sc2ncc(-c3ccc(Br)cc3)n12,104%
2,CC(=O)CC(c1cccs1)c1c(-c2ccccc2)[nH]c2ccccc12 (stereo not given),82.1%
3,COc1nc2ccc(C)cc2cc1-c1nc2c(cnn2-c2ccccc2)c(=O)[nH]1,90.6%
4,COc1cc(C(=O)/C=C/c2sc(Cl)nc2Cl)cc(OC)c1OC,71.3%
5,C#C[C@]1(O)CC[C@H]2[C@@H]3CC=C4c5sc(Nc6cc(F)ccc6F)nc5CC[C@]4(C)[C@H]3CC[C@@]21C,-10.8% (active)
6,O=C(CCN1C(=O)/C(=C/c2ccc(O)cc2)SC1=S)Nc1ccccc1,93.3%
7,COc1ccc(/C=N/Nc2cc(=O)[nH]c3ccc(C)cc23)cc1,88.3%
8,C[N+]1=C(/C=C/c2ccc(O)c3ncccc23)C(C)(C)c2ccccc21,49.2%
9,Cc1[nH]c(C(=O)Nc2ccc(C(=O)N3CCNCC3)cc2OC(C)C)c(Cl)c1Cl,73%
10,O=c1ccc(N=Nc2ccc([N+](=O)[O-])cc2)ccc1O,34.8%
11,COc1ccc(-c2conc2-c2ccccc2)cc1,7.75% (active)
12,Cc1cc(=O)[nH]c(=O)n1Cc1cn(-c2c3ccccc3nc3ccccc23)nn1,100%
13,COc1nc2ccccc2cc1-c1nc2c(cnn2-c2ccccc2)c(=O)[nH]1,50.2%
14,COc1ccc(C(=O)/C=C/c2sc(Cl)nc2Cl)cc1,58.5%
15,COc1cc2cc(Oc3ccc(NC(=O)Nc4ccc(F)c(C(F)(F)F)c4)cc3)c(C)nc2cc1OCCN1CCOCC1,65.8%
16,CCOC(=O)Nc1ccc(-c2nc(-c3cccc(OCCN4CCOCC4)c3)c(-c3ccnc(Br)c3)[nH]2)cc1,-16.4% (active)
17,CCCCCCN1C(=O)/C(=c2\sc3n(c2=O)C2C(NN=3)N(CC)C(=O)N2CC)c2ccccc21 (stereo not given),4.83% (active)
18,COc1ccc2sc3c(NCCCN(C)C)nc4ccccc4c3c(=O)c2c1,73%
19,Cc1nc2cnc(N)c(C#Cc3cncc(C(=O)Nc4ccc(CN5CCN(C)CC5)c(C(F)(F)F)c4)c3)c2nc1C,-20.2% (active)
20,CCOC(=O)c1cn2ncnc(Oc3ccc(NC(=O)NCCN(CC)CC)c(Cl)c3)c2c1C,77.7%
